# LEDGF integ inh – blockers of LEDGF/p75-dependent integrase strand transfer – biochemical, TR-FRET, high throughput, primary screen. 0.64% of 370,000 active. AID 743269, 2014. inhibition, % at 3.7 µM. HIV-1 integrase (with human LEDGF/p75). TR-FRET IN-LEDGF/p75 DNA integration, Eu/Cy5;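 active means inhibition above the screen-wide mean plus 3 SD, cut at about 13% in these data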;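 further: signal is the Cy5 over europium emission ratio at 671 and 618 nm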
# PRMT1 inh – PRMT1 methyltransferase inhibitors, primary screen, biochemical, fluorescence polarization; AID 652257, 2013; Protein arginine N-methyltransferase 1 (Homo sapiens), Q99873; 1.3% of 370,000 active; inhibition, % at 2.79 µM; recombinant PRMT1, activity-based probe fluorescence polarization;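 active means inhibition above about 21% made by adding two undisclosed values, limit read from the data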
# ABHD5-PLIN5 inh – ABHD5-PLIN5 interaction inhibitors, primary screen, cell lysate, split luciferase complementation, luminescence | Perilipin-5 (Homo sapiens) + 1-acylglycerol-3-phosphate O-acyltransferase ABHD5 (Homo … | Split G. princeps luciferase complementation, 4 h | inhibition, % at 4 µM | 0.78% of 360,000 active;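 active means inhibition above the mean inhibition across every tested compound plus 3 SD, cut at about 22% in these data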
# MBD2 DNA inh – inhibitors of MBD2 binding to methylated DNA, primary screen, biochemical, TR-FRET, DNA-binding domain, human; MBD2 binding to methylated oligonucleotide; AID 686964, 2013; 0.31% of 370,000 active; inhibition, % at 4.4 µM; in the data active means inhibition above about 13%
# rCAG RNA binder – binders of r(CAG) RNA repeats, primary screen, biochemical, fluorescence. r(CAG) RNA repeat, TO-PRO-1 dye displacement fluorescence. inhibition, % at 3 µM. 1.3% of 370,000 active. AID 651821, 2012;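 active means inhibition above the plate cutoff, the mean of all test compounds on that plate plus 3 SD, cut at about 35% in these data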;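 further: higher means more dye released from RNA so lower well fluorescence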
# UHRF1 binding – UHRF1 methylated DNA binding inhibitors, primary screen, counter-screen for MBD2 inhibitor project, biochemical, TR-FRET, human UHRF1, single concentration | E3 ubiquitin-protein ligase UHRF1 (Homo sapiens), Q96T88 | UHRF1 binding to methylated oligo | inhibition, % at 4.4 µM | 0.75% of 370,000 active; in the data active means inhibition above about 21%;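 further: UHRF1 SRA domain binding a hemimethylated CpG hairpin DNA probe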
# Target sequence (Q96T88 whole entry, looked up, the tested form may be a part): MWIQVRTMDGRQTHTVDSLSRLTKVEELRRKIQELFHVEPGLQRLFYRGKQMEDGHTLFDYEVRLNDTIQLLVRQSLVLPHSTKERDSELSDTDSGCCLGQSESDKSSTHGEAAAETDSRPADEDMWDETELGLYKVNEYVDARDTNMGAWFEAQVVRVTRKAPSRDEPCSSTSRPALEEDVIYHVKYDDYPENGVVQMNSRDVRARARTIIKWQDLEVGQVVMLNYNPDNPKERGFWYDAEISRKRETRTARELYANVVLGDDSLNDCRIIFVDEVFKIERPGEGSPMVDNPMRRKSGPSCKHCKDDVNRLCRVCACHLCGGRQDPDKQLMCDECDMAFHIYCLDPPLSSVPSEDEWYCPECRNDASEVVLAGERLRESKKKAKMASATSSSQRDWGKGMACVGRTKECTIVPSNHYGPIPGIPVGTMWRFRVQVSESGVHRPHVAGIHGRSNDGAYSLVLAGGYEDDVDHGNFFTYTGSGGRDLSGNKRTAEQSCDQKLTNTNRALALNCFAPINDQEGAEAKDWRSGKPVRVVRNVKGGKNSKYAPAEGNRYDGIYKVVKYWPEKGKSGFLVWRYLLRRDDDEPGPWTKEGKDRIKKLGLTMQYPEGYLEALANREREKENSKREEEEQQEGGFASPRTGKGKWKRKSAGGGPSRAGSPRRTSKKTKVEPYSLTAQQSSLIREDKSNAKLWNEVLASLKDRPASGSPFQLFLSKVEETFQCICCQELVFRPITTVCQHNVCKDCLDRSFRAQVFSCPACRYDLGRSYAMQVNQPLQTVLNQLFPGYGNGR
# rCAG binder conf – small molecules binding CAG repeat RNA – biochemical, fluorescence, confirmation; inhibition, % at 3 µM; AID 652065, 2013; r(CAG) RNA repeat, TO-PRO-1 dye displacement fluorescence; 70% of 4,300 active; shares compounds with rCAG RNA binder;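 active means inhibition above a per-plate cutoff, the mean inhibition of sample wells plus 3 SD, cut at about 35% in these data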;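 further: loss of TO-PRO-1 fluorescence as compound displaces dye from 1x1 AA loop RNA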
# DNA CAG counter – displacement of TO-PRO-1 from CAG DNA duplex, counter-screen for rCAG RNA repeat binder project, biochemical, fluorescence, TO-PRO-1 dye, d(CAG) DNA oligo; shares compounds with rCAG RNA binder; 94% of 4,300 active; d(CAG) DNA oligo TO-PRO-1 dye displacement; inhibition, % at 3 µM; AID 652068, 2013;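 active means inhibition above its plate's cutoff, the mean test-well inhibition plus 3 SD, cut at about 4.8% in these data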;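 further: hits displace the dye from DNA and so lower well fluorescence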
# Hits are given with their value; . = inactive; / = no result given. Rows were chosen to be rich in hits. Some 4.1% of all compounds tested hit in one or more screens of this group.
SMILES,LEDGF integ inh,PRMT1 inh,ABHD5-PLIN5 inh,MBD2 DNA inh,rCAG RNA binder,UHRF1 binding,rCAG binder conf,DNA CAG counter
COC(=O)C1=C(C)N(C)C(=NCc2ccccc2)NC1c1ccc(F)cc1 (configuration not stated),.,.,/,.,.,.,/,/
C#CCNC(=O)C[C@H]1C[C@@]2(C(=O)OC)C(=C[C@H](C(C)C)O[C@@H]2C2CC2)N(Cc2ccccc2)C1=O,.,.,/,.,.,.,/,/
CS(=O)(=O)Nc1ccc(C(=O)CC(=O)Nc2ccc([N+](=O)[O-])cc2)cc1,.,.,.,.,37,.,.,9.4
COC(=O)c1cccc(CSc2nc(-c3ccccc3)c(C#N)c(=O)[nH]2)c1,.,.,.,.,75,.,63,23
COC(=O)c1cc(=O)n(-c2ccc(C(F)(F)F)cc2)[nH]1,.,.,.,.,61.0,.,.,.
CCOC(=O)CC[C@@]1(C(=O)OCC)C[C@@H](CC(=O)NCc2ccc(OC)c(OC)c2)C(=O)N2CCCC=C21,.,.,/,.,.,.,/,/
C#CCNC(=O)CSCc1nc(-c2ccc(OCC)cc2)oc1C,.,.,/,.,/,.,/,/
COc1cc(NS(=O)(=O)c2ccc(NC(=O)c3ccc(Cl)cc3Cl)cc2)ncn1,.,.,.,.,.,.,/,/
Nc1sc2c(c1C(=O)NCCc1ccccc1)CCC2,.,.,.,.,.,.,/,/
Cc1ccc(OCCCC(=O)Nc2ccc(S(=O)(=O)Nc3cc(C)on3)cc2)cc1,.,.,.,.,48.9,.,36.2,11.8
CCc1nnc(NS(=O)(=O)c2ccc(N=Cc3c(C)[nH]n(-c4cccc(Cl)c4)c3=O)cc2)s1,.,.,.,.,53,.,86,63
COc1ccc(C(C)=NNc2ccc([N+](=O)[O-])cc2S(=O)(=O)Nc2ccccc2C(=O)O)c(OC)c1,.,.,.,.,76.8,.,93.0,78.2
COc1ccc(-c2csc(C(C#N)=C(O)CSc3nccn3C)n2)cc1OC,.,.,.,.,54,.,.,7.2
Cc1cc(NS(=O)(=O)c2ccc(NC(=O)COc3c(C)cc(Br)cc3C)cc2)no1,.,.,.,.,71.1,.,63.2,25.5
CC(=O)O[C@@H]1C=C[C@@H](C#Cc2ccc(C(C)(C)C)cc2)O[C@@H]1COC(=O)Nc1ccccc1,.,.,/,.,.,.,/,/
Cc1cc(NS(=O)(=O)c2ccc(NC(=O)CSc3nnc(-c4cccnc4)n3-c3ccccc3)cc2)nc(C)n1,.,.,/,.,.,.,/,/
Cc1ccc(-n2c(SCC(=O)NN=Cc3c[nH]c4ccccc34)nnc2-c2ccccc2)cc1,.,.,/,.,.,.,/,/
CCn1c2ccccc2c2cc(NC(=O)COC(=O)c3cc(F)ccc3C)ccc21,.,.,/,.,.,.,/,/
CC1(C)CC(C(CC(=O)N2CCCC2)Cc2ccccc2)CCO1 (configuration not stated),.,.,.,.,42,.,.,.
COc1cc(/C=C2/SC(=S)N(Cc3ccccc3)C2=O)ccc1O,.,.,.,.,55,.,35,18
Cc1ccc(-c2n[nH]c3c2C(c2ccccc2)N(c2ccc(C(=O)O)cc2)C3=O)cc1 (configuration not stated),.,.,.,.,45,.,.,6.2
COc1ccc(-c2nc3ccc(Br)cn3c2Cc2ccccc2C(F)(F)F)cc1OC,.,.,.,.,43.4,.,.,4.8
O=C(Nc1ccc2c(c1)CCCN2C(=O)c1cccs1)c1ccccc1,.,.,.,.,.,.,/,/
O=C(CSc1ccc2ccccc2c1)Nc1ccc(S(=O)(=O)Nc2nccs2)cc1,.,.,.,.,74.4,.,70.7,35.9
COc1cccc(Cn2ncc3c4sc(S(C)=O)cc4n(C)c3c2=O)c1 (configuration not stated),.,.,/,.,/,.,/,/
SMILES,LEDGF integ inh,PRMT1 inh,ABHD5-PLIN5 inh,MBD2 DNA inh,rCAG RNA binder,UHRF1 binding,rCAG binder conf,DNA CAG counter
Cc1cc(-c2n[nH]c(=S)n2N=Cc2ccc(-c3ccccc3)cc2)n[nH]1,.,.,/,.,42,.,35,8.9
Cc1ccc(NCC(O)C(O)C(O)CO)cc1C (configuration not stated),.,.,.,.,.,.,/,/
CC(C)[C@@H]1CC[C@@H](C)C[C@H]1OC[B-](F)(F)F,.,.,/,.,.,.,/,/
Cc1ccc(-n2c(SCc3cccc(F)c3)nc3ccccc3c2=O)cc1,.,.,/,.,.,.,/,/
O=C(O)/C(=C\c1ccccc1OC(F)F)c1ccc(-c2ccccc2)cc1,.,.,.,.,48,.,42,13
Cc1cc(NS(=O)(=O)c2ccc(NC(=O)COc3ccc(Br)cc3)cc2)nc(C)n1,.,.,.,.,35.5,.,35.5,10.3
COc1ccc(-c2cc(-c3ccc(Cl)cc3)c(C#N)c(SCC(=O)O)n2)cc1,.,.,.,.,79.7,.,84.9,55.1
CC(=O)Nc1cccc(/C(C)=N/Nc2ccc(S(=O)(=O)Nc3ccccc3C(=O)O)cc2[N+](=O)[O-])c1,.,.,.,.,85.3,.,94.1,80.4
CC(=O)NS(=O)(=O)c1ccc(NC(=O)c2cc(-c3ccc(C)c(C)c3)nc3ccccc23)cc1,.,.,.,.,76.7,.,70.5,36.8
O=C(O)Cn1cc(/C=N/NC(=O)c2cc3cc(Br)ccc3o2)c2ccccc21,.,.,.,.,50,.,56,17
N#Cc1c(-c2ccccc2)cc(-c2ccccc2)nc1SCC(=O)NCC(=O)O,.,.,.,.,41.4,.,37.2,10.0
CCCCNC(=O)CSc1nc2c(sc(=S)n2-c2cc(Cl)ccc2OC)c(=O)[nH]1,.,.,.,.,44,.,43,12
CC(C)(C)c1ccc(OC(=O)Nc2ccc(O)c(C(=O)O)c2)cc1,.,.,.,.,54,.,37,11
